SMILES strings stand for the structures. About 5,100 (32%) of roughly 16,000 compounds were called active. Inconclusive results (about 25%) are left out. The list shows a part of the results. Values without a mark were called inactive. Calls come from the whole dose curve; as a rule, active = well fitted curve in the direction sought with a large enough effect; inconclusive = small, poorly fitted or top-dose-only effect, or effect the other way; inactive = no such curve, though single readings can be large or run the other way.
% is set by controls: 0 for no effect and ±100 for the full control effect.

For this experiment, the target named is Cytochrome P450 3A4 (Homo sapiens) (UniProt P08684). Briefly: Cytochrome panel assay with activity outcomes. The following applies: recombinant CYP, pro-luciferin dealkylation, luminescence, p450-cyp3a4; series mostly up to 57.1 µM.
Cytochrome P450 3A4 (Homo sapiens), sequence (P08684 whole entry, looked up): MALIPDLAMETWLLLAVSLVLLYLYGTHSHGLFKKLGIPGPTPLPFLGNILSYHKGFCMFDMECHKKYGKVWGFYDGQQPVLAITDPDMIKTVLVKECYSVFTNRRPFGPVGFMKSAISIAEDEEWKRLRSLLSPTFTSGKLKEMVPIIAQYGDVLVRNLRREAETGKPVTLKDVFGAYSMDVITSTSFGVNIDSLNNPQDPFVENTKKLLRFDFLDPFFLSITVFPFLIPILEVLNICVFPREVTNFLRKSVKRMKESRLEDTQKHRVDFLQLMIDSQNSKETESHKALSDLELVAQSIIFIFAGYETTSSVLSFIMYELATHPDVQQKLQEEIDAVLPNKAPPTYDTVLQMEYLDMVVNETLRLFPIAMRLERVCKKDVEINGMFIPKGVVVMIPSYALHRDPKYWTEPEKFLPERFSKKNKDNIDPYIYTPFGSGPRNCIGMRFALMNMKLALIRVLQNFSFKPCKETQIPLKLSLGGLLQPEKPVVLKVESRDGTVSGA
`N#Cc1ccc(CN2CC3(CCN(C(=O)c4cc(C(F)(F)F)cc(C(F)(F)F)c4)CC3)C2)cc1`: the AC50 entry was “inactive”.
For the compound `OC(c1ccccc1)(c1ccc(F)cc1)C(c1ccccc1)N1CCOCC1` (stereo not drawn), the AC50 was 3.98 µM (active).
For `CCN(CC)CCNC(=O)c1cc(Cl)c(N)cc1OC`, the AC50 entry was “inactive”.
On to `CCN(CC)N=Nc1[nH]nc2nc(C)cc(C)c12`, for which the activity, negative = inhibition is -15.1% [at 11.4 µM].
With `CCCCCN1CC(O)=C(c2nc(-c3ccc(Cl)cc3)cs2)C1=N`, the AC50 result is “inactive”.
As to `Fc1ccc(Cn2c(SCc3ccc(F)c(C(F)(F)F)c3)nnc2C(F)(F)F)cc1`, the AC50 is 20 µM (active).
For the compound `O=C(Nc1ccc(-c2cn3ccccc3n2)cc1)c1cc(Br)ccc1O`, the activity, negative = inhibition is -18.7% [at 11.4 µM].
Still for that read-out and setting: the same measure for `Cn1ccnc1C[C@@](C)(O)c1ccccc1`: -4.26% [at 11.4 µM].
In the case of `O=S(=O)(O)c1cc(O)c2c(O)c(N=Nc3cccc4ccccc34)c(S(=O)(=O)O)cc2c1`, the activity, negative = inhibition is -11.8% [at 11.4 µM].
With `CCNC(=S)NNC(=O)CCn1c2ccccc2c2ccccc21`, the AC50 is 4.47 µM (active).
In the case of `O=C(OCCN1CCCCC1)c1c[nH]c2ccccc12`, the AC50 result was “inactive”.
For `Cc1ccc(-c2nn(C)c(=O)c3ccccc23)cc1CNC(=O)Cn1nc(-c2ccccc2)c2ccccc2c1=O`, the activity, negative = inhibition was -27.5% [at 11.4 µM].
In the case of `CN(CCCNC(=O)C1CCC(=O)N1Cc1ccccc1Cl)c1ccccc1` (stereo not drawn), the AC50 is 7.08 µM (active).
In the case of `C[C@H](NC(=O)Cn1cncn1)c1ccccc1`, the AC50 entry is “inactive”.
With `COc1cc(Br)c(C(C)NC(=O)c2cccc(Br)c2)cc1OC` (stereo not drawn), the AC50 was 0.282 µM (active).
Consider `C[C@H](CN(C)C)C(O)(c1ccccc1)c1ccccc1`, for which the activity, negative = inhibition was -14.1% [at 11.4 µM].
On to `Cc1cc([C@](C)(N)C(=O)O)ccc1P(=O)(O)O`, for which the AC50 result is “inactive”.
Same read-out and setting: then `CCOc1c2ccc(C(=O)NC3CCCc4ccccc43)cc2nn1C` (stereo not drawn), with “inactive”; and `C[C@@H](N)C(=O)O`, with “inactive”.
In the case of `O=C(O)[C@@H](O)[C@@H](O)[C@@H](O)[C@@H](O)C(=O)O` (tested in a mixture with another compound), the AC50 result was “inactive”.
As to `CC1(C)S[C@@H]2[C@H](NC(=O)[C@@H](N)c3ccc(O)cc3)C(=O)N2[C@H]1C(=O)O`, the AC50 result is “inactive”.
For `CCOC(=O)c1cc2c(=O)n3ccccc3nc2n(CCCOC)c1=NC(C)=O`, the AC50 result is “inactive”.
For `COC(=O)C1=C(N)N(c2ccccc2C(F)(F)F)C2=C(C(=O)CCC2)C1c1ccc2c(c1)OCO2` (stereo not drawn), the AC50 is 0.316 µM (active).
Turning to `O=C(c1ccco1)N1CCC[C@@]2(CCN(c3ccncc3)C2)C1`, the half-maximal activity concentration (AC50) is 1.26 µM (active).
Regarding `NC(=O)[C@H]1CC2(CC(c3cccc(NC(=O)c4ccccc4)c3)=NO2)CN1C(=O)[C@H]1CCC(=O)N1` (stereo partly drawn), the AC50 result is “inactive”.
`Cc1cccc(N(C)S(=O)(=O)c2ccc3[nH]c(=O)c(=O)[nH]c3c2)c1`: the AC50 was 14.1 µM (active).
Still for that read-out and setting: the same measure for `O=C(/C=C/c1ccccc1)N/C(=C/c1ccccc1)C(=O)Nc1ccccc1O`: 14.1 µM (active).
For the compound `CCCN1C(=O)C2(/C(=C(\O)c3ccc4c(c3)OCCO4)C(=O)C(=O)N2CCCOC)c2ccccc21` (stereo not drawn), the AC50 result was “inactive”.
For `Cc1ccccc1Oc1ccc(-c2nc(N)nc(N)n2)cc1`, the AC50 entry was “inactive”.
In the case of `CCOC(=O)N1CCN(Cc2nc3c(c(=O)[nH]c(=O)n3C)n2Cc2ccccc2C)CC1`, the half-maximal activity concentration (AC50) is 3.98 µM (active).
Take `COC(=O)[C@@]1(Cc2ccc(F)cc2)[C@H]2c3cc(C(=O)N4CCCC4)n(Cc4ccc(C)o4)c3C[C@H]2CN1C(=O)c1ccccc1`: the half-maximal activity concentration (AC50) is 3.16 µM (active).
`CCN1C(=O)/C(=C2\SC(N3CCCCC3)=NC2=O)c2ccccc21`: the AC50 is 14.1 µM (active).
Turning to `CO[C@H]1COC(=O)[C@@H](Cc2ccccc2)NC(=O)[C@@H](C)COC(=O)CCC[C@@H]1C`, the AC50 was 3.16 µM (active).
For `O=C(/C=C\NCC(=O)c1ccccc1)c1ccccc1`, the concentration at half-maximal activity (AC50) was 15.8 µM (active).
With `O=S(=O)(C[C@H](O)C(Cl)(Cl)Cl)NNc1ccccc1`, the activity, negative = inhibition is -15.6% [at 11.4 µM].
With `CCOC(=O)N/N=C1/C[C@@H](O)[C@@H](O)[C@@H]2[C@@H]3C(=O)N(Cc4ccccc4)C(=O)[C@H]3CC[C@H]12`, the activity, negative = inhibition is -22% [at 11.4 µM].
As to `Cc1cnc(CNc2cc(-c3ccoc3)ncn2)cn1`, the AC50 result is “inactive”.
Take `CCOC(=O)c1c(O)[nH]c(=O)c(CC)c1C`: the activity, negative = inhibition is -7.96% [at 11.4 µM].
For the compound `COc1ccc(-n2c(=O)c(-c3cccs3)nc3cnc(N4CCNCC4)nc32)cc1`, the AC50 was 15.8 µM (active).
Take `Cc1cc(C)n2c(SCC(=O)N(C)C3CCS(=O)(=O)C3)nnc2n1` (stereo not drawn): the AC50 result was “inactive”.
Turning to `COC(=O)C/C=C\[C@@H](C)[C@@H]1C=C[C@H](OC(C)=O)[C@H](COC(C)=O)O1`, the activity, negative = inhibition is -23.4% [at 11.4 µM].
For the compound `CCCCCc1nnc(NC(=O)C(=O)OCC)s1`, the activity, negative = inhibition is 1.6% [at 2.29 µM].
In the case of `CC1(C)CC(=O)C(C(c2cccc(O)c2O)C2C(=O)CC(C)(C)CC2=O)C(=O)C1`, the activity, negative = inhibition was -5.88% [at 11.4 µM].
Regarding `Cc1cc(C)c(NC(=O)NC(=O)c2ccc(F)cc2)c(C)n1`, the AC50 entry is “inactive”.
`O=C(Nc1cccc(-c2nc3ccccc3s2)c1)c1ccc2c(c1)OCO2`: the AC50 is 2.24 µM (active).
For the compound `CC(=C\C(=O)O)/C(=C/c1ccccc1)C(=O)O`, the AC50 result was “inactive”.
For the compound `Cc1cccc(Sc2c([N+](=O)[O-])ncn2C)n1`, the AC50 entry is “inactive”.
For `CCn1cc(C(=O)O)c(=O)c2cc3c(cc21)OCO3`, the AC50 result was “inactive”.
Regarding `Cc1ccc(S(=O)(=O)N2CCOCC2)cc1NC(=O)COC(=O)CCC(=O)c1cccs1`, the half-maximal activity concentration (AC50) is 11.2 µM (active).
The same measure, in the same setting: then `Cc1ccc2c(c1)-c1c(cnn1CC(=O)O)CO2`, with “inactive”; and `CC1(C)CCC(C)(C)c2cc(C(=O)Nc3ccc(C(=O)O)cc3)ccc21`, with “inactive”; and `COc1ccc(Oc2ncc3nc(-c4cn(C)c5ccccc45)c(=O)n(C4CC4)c3n2)cc1`, with 12.6 µM (active).
As for `CCC/C=C(\CCC)C(NC(=O)c1ccccc1)c1ccccc1` (stereo not drawn), the half-maximal activity concentration (AC50) is 10 µM (active).
For the compound `COCCNC(=O)c1onc(CSc2cccc(Cl)c2)c1C(=O)O`, the AC50 entry was “inactive”.
Still for that read-out and setting: the same measure for `c1ccc(-c2nnc(SCc3nc4ccccc4[nH]3)n2Cc2ccco2)cc1`: 2 µM (active).
With `CN(C)S(=O)(=O)c1ccc(C(=O)Nc2ccc(CN3CCCC3)cc2)cc1`, the AC50 result was “inactive”.
Still for that read-out and setting: the same measure for `O=C(Oc1oc(-c2ccco2)nc1C=Nc1ccc(Cl)cc1)c1ccco1`: “inactive”; for `CC1Cc2ccccc2N1C(=O)C1CCCCN1S(=O)(=O)c1ccccc1` (stereo not drawn): 7.94 µM (active).
Consider `CSc1ccc(C#N)cc1NC(=O)c1cccc(Cl)c1`, for which the half-maximal activity concentration (AC50) was 25.1 µM (active).
With `CCCCOc1ccc(S(=O)(=O)Nc2cccnc2)cc1`, the half-maximal activity concentration (AC50) was 2.51 µM (active).
As to `CCCC(=O)Nc1nc(C(=O)OCC)cs1`, the AC50 entry was “inactive”.
Consider `CC(Cc1ccccc1)NC(=O)CSc1nc2nc3c(cc2c(=O)n1-c1ccccc1)COC(C)(C)C3` (stereo not drawn), for which the AC50 was 7.94 µM (active).
The same measure, in the same setting: then `O=C(NC(NC(=S)Nc1cc(Cl)ccc1Cl)C(Cl)(Cl)Cl)c1ccco1` (stereo not drawn), with 6.31 µM (active).
Consider `N#Cc1cccc(NC(=O)N2CCCC3(CCN(C(=O)c4cccc(F)c4)CC3)C2)c1`, for which the AC50 was 15.8 µM (active).
On to `CC(C)(C)NC[C@@H](O)COc1ccccc1C1CCCC1`, for which the activity, negative = inhibition is -7.01% [at 25.6 µM].
`COc1cnc(NS(=O)(=O)c2ccc(N)cc2)nc1`: the AC50 result is “inactive”.
On to `COc1ccc(C=NC(CO)C(O)c2ccc([N+](=O)[O-])cc2)cc1` (stereo not drawn), for which the AC50 is 10 µM (active).
With `O=C(c1ccco1)N1CCC2(CC1)CN(c1cccc(-c3ccccc3)c1)C2`, the AC50 result is “inactive”.
`Nc1c(-c2cccs2)cnn1-c1nc(-c2ccc(F)cc2)cs1`: the concentration at half-maximal activity (AC50) was 3.98 µM (active).
Take `Cc1ccc2c(c1)N(CCC(=O)NCc1ccc3c(c1)OCO3)C(=O)CO2`: the AC50 was 0.112 µM (active).
In the case of `CCN(CC)c1ccc(/C=C/c2nc3ccccc3s2)cc1`, the half-maximal activity concentration (AC50) is 11.2 µM (active).
For the compound `CC(C)NC[C@H]1CCc2cc(CO)c([N+](=O)[O-])cc2N1`, the AC50 entry was “inactive”.
As for `COc1ccc(NC(=O)N2CC3(CCN(C(=O)c4csnn4)CC3)C2)cc1`, the AC50 entry was “inactive”.
Same read-out and setting: then `COc1ccc(Oc2c(C=O)c3ccccc3n2C)cc1`, with 17.8 µM (active).
For the compound `CCCc1nnc(SCC(=O)N2CCCCC2C)n1CC1CCCO1` (stereo not drawn), the AC50 was 12.6 µM (active).
Regarding `N#Cc1cccc(NC(=O)N2CC3(CCN(C(=O)c4ccco4)CC3)C2)c1`, the AC50 result is “inactive”.
Take `COc1ccc(-c2[nH]c(-c3ccc(C(=O)O)cc3)nc2-c2ccccc2)cc1`: the AC50 entry is “inactive”.
Consider `CCC/C=C(\CCC)C(NS(=O)(=O)c1ccccc1)c1ccc(C(F)(F)F)cc1` (stereo not drawn), for which the AC50 is 6.31 µM (active).
Consider `O=C(NC(=S)N(Cc1ccccc1)Cc1ccccc1)c1ccccc1F`, for which the half-maximal activity concentration (AC50) was 15.8 µM (active).
Same read-out and setting: then `CN(C)c1ncc2nc(-c3ccc(Cl)cc3)c(=O)n(Cc3cccs3)c2n1`, with “inactive”; and `Cc1ccccc1CSc1nnc(-c2cccs2)n1Cc1ccco1`, with 4.47 µM (active).
The same measure, in the same setting: the same measure for `O=C(c1csnn1)N1CCC2(CC1)CN(c1ccccc1)C2`: “inactive”; for `Cc1ccc2nc(NC(=O)CSc3nc4c(c(=O)n3C)SC(C)C4)sc2c1` (stereo not drawn): “inactive”; for `Cc1ncc([N+](=O)[O-])n1CCOC(=O)NC(NCc1ccccc1)C(Cl)(Cl)Cl` (stereo not drawn): 15.8 µM (active).
Turning to `COC(=O)c1[nH]c2cccc(OC)c2c1NC(=O)CN(C)CC1OCCO1`, the AC50 entry is “inactive”.
With `Cc1ccc(C2=C(Cl)C(=O)C(c3ccc(C)cc3)=C(Cl)C2=O)cc1`, the activity, negative = inhibition is -1.66% [at 11.4 µM].
Take `Cc1nn(CCc2n[nH]c(=S)n2-c2ccc(F)c(Cl)c2)c(C)c1[N+](=O)[O-]`: the half-maximal activity concentration (AC50) was 3.16 µM (active).
On the same count and under the same terms, then `COc1cccc(-c2cncnc2NC2CCNCC2)c1`, with “inactive”; and `CN(CCCNC(=O)c1ccc(/C=N/O)nc1)CCCN(C)Cc1ccccc1`, with “inactive”.
As for `CC(C)Cn1c(C(C)C)nc([N+](=O)[O-])c1S(=O)(=O)c1ccc(F)cc1`, the half-maximal activity concentration (AC50) was 4.47 µM (active).
Take `CC(=O)Nc1sc2c(c1CN1CCN(C)CC1)CCCC2`: the AC50 entry was “inactive”.
Regarding `COc1cccc(/C=N/n2nnc3c(cnn3-c3ccccc3)c2=O)c1`, the AC50 result was “inactive”.
Regarding `O=C(Cc1ccc(Cl)cc1)Nc1cccc(-c2nnc(-c3ccco3)o2)c1`, the AC50 is 7.94 µM (active).
Still for that read-out and setting: the same measure for `COc1ccccc1Nc1nc(-c2sc(NC(=O)c3ccc([N+](=O)[O-])cc3)nc2C)cs1`: 8.91 µM (active); for `Cc1cc(OC(=O)c2cc(F)c(F)cc2Cl)nc(C)n1`: “inactive”; for `CN1[C@@H]2CC[C@H]1CC(OC(c1ccccc1)c1ccccc1)C2` (stereo partly drawn): “inactive”.
Regarding `O=C(NNC(=O)c1ccccc1O)c1ccc(Cl)cc1`, the AC50 entry is “inactive”.
As for `COc1cccc(-c2nc(CS(=O)(=O)CC(=O)NCCCOC(C)C)c(C)o2)c1`, the AC50 was 7.94 µM (active).
